Structures are written as SMILES. Records with an inconclusive call do not appear. The source holds several records for some structures; these can differ, active in one and inactive in another. Calls of active or inactive are those of the source. The call rests on the fitted dose curve; in most records, active means well fitted activation curve with a large enough effect in the repeat runs; inconclusive means weak or mixed curves; inactive means flat fitted curve, though single readings scatter.
Potency means the concentration at half of the fitted maximal effect.

This experiment is described as follows: A CellTox Green Cytotoxicity Assay to monitor cytotoxicity in HepG2 cells - 40 hour (AID 1224879). Further: nearly all actives have a fitted effect of over 40% in size. Particulars: CellTox Green fluorescence; series mostly up to 76.8 µM. In short, it runs like this: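 Real-time cytotoxicity: fluorescence of a cell-impermeant cyanine dye binding DNA of dead HepG2 cells, measured repeatedly (0–40 h) during compound exposure at 37 C. Cells seeded 600/well with reagent, dosed after 5 h.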
As for `C[C@@H](NCCCc1cccc(C(F)(F)F)c1)c1cccc2ccccc12`, the Potency is 15.1 µM (active). For `CC(C)(C)C(=O)OCOC(=O)[C@@H]1N2C(=O)[C@@H](NC(=O)[C@H](N)c3ccccc3)[C@H]2SC1(C)C` the value was “inactive”; for `O=[N+]([O-])c1ccccc1Nc1ccccc1`, “inactive”; for `CC(C)(C)c1ccc(C(=O)O)cc1`, “inactive”. For `CCCCCCCC(=O)[O-].CCCCCCCC(=O)[O-].[Zn+2]` the value was “inactive”. As for `CCCCCCCCCCC=O`, the entry is “inactive”. Turning to `CCCCCCCC[P+](CCCCCCCC)(CCCCCCCC)CCCCCCCC`, the Potency is 10.9 µM (active).

On to `CC(C)c1ccc2c(c1)CC[C@H]1[C@](C)(CN)CCC[C@]21C`, for which the Potency is 11 µM (active). For `O=C(O)c1ccc(Cl)c(Cl)c1` the value was “inactive”; for `COc1cccc(N)c1`, “inactive”; for `CCCCCCCC/C=C/CCCCCCCC1=NCCN1CCO`, 12.3 µM (active). For `Cc1cc(O)c2ccccc2c1O` the value was 13.4 µM (active); for `O=C1C=CC(=O)N1c1ccc(Cc2ccc(N3C(=O)C=CC3=O)cc2)cc1`, 7.76 µM (active); for `O=C1C=CC(=O)N1`, 17.8 µM (active). As for `CCCCCCCC/C=C\CCCCCCCCOCCO`, the figure is 63.7 µM (active); as for `Cc1cc(O)c(C(C)(C)C)cc1Sc1cc(C(C)(C)C)c(O)cc1C`, 48.9 µM (active); as for `NNC(=O)c1cccc(C(=O)NN)c1`, “inactive”. Turning to `CCCCCCCCNC(C)C(O)c1ccc(SC(C)C)cc1` (centres undefined), the Potency was 15.1 µM (active). As for `C=CC(=O)OCC(CO)(COCC(COC(=O)C=C)(COC(=O)C=C)COC(=O)C=C)COC(=O)C=C`, the figure is 15.3 µM (active); as for `CC[C@H]1O[C@]2(CC[C@@H]1C)C[C@@H]1C[C@@H](C/C=C(\C)C[C@@H](C)/C=C/C=C3\CO[C@@H]4[C@H](O)C(C)=C[C@@H](C(=O)O1)[C@]34O)O2`, 27.3 µM (active).

Turning to `CN(C)[C@@H]1C(=O)C(C(N)=O)=C(O)[C@@]2(O)C(=O)C3=C(O)c4c(O)ccc(Cl)c4[C@@H](O)[C@H]3C[C@@H]12`, the Potency entry is “inactive”. For `CC(=O)N1CCN(c2ccc(OC[C@H]3CO[C@](Cn4ccnc4)(c4ccc(Cl)cc4Cl)O3)cc2)CC1` the value was 54.9 µM (active); for `COc1ccc(C(=O)/C(Br)=C\C(=O)O)cc1`, 13.8 µM (active); for `CN(C)CCCOC1(Cc2ccccc2)CCCCCC1`, “inactive”. `Oc1c(Cl)cc(Cl)c2cccnc12`: the Potency was 8.49 µM (active). With `O=C1CCCCCN1SSN1CCCCCC1=O`, the Potency was 54.9 µM (active).

On to `O=C(c1ccc(O)cc1O)c1ccc(O)cc1O`, for which the Potency entry is “inactive”. As for `OCCN1CCN(CC/C=C2/c3ccccc3Sc3ccc(C(F)(F)F)cc32)CC1`, the figure is 13.4 µM (active).

Turning to `Nc1ccc2cc(S(=O)(=O)O)cc(O)c2c1N=Nc1ccccc1C(F)(F)F`, the Potency result was “inactive”. Consider `CN(C)[C@@H]1C(=O)C(C(N)=O)=C(O)[C@@]2(O)C(=O)C3=C(O)c4c(O)cccc4C[C@H]3C[C@@H]12`, for which the Potency result was “inactive”. Regarding `C1CCCC1`, the Potency result is “inactive”. For `CCCC(c1cc(C(C)(C)C)c(O)cc1C)c1cc(C(C)(C)C)c(O)cc1C` the value was 31.3 µM (active); for `Oc1cc2ccccc2c2ccccc12`, 11 µM (active); for `Clc1ccccc1C(c1ccccc1)(c1ccccc1)n1ccnc1`, 21.9 µM (active) and inactive.

Values taken from PubChem BioAssay (Tox21).
